# A selection: hits, their analogues and other compounds. The true share with any hit is near 3.7%.
# B2AR arrestin – qHTS assay of beta-arrestin-biased ligands of beta2-adrenergic receptor; beta-arrestin recruitment to beta2AR, cell-based reporter; Potency, µM (series often up to 46.1 µM), without a hit: at the top dose activation, most hits filed as activators; actives 0.02% (n = 330,000); Beta-2 adrenergic receptor (Homo sapiens), P07550;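 note: potency is the fitted concentration of half-maximal effect; 0% = DMSO controls and full agonism = EC100 isoproterenol or metaproterenol; nearly all actives have a fitted effect of over 65% in size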
# Target sequence (P07550 whole entry, looked up): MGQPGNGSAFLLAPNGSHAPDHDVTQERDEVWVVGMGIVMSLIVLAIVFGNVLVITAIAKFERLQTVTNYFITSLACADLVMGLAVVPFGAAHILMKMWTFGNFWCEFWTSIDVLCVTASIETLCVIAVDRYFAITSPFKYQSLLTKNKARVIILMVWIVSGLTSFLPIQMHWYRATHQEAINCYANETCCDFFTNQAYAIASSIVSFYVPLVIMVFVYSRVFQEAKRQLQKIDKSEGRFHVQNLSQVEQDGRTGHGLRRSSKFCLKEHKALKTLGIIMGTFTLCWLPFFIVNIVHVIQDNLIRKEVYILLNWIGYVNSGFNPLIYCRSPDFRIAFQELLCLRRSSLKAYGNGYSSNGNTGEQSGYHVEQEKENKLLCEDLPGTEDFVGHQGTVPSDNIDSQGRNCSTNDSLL
# PTHR1 agonist – qHTS for PTHR1 Agonists: Primary Screen. Potency, µM (top dose mostly 115 µM), for inactives: at the top dose activation, usual class: activators. actives 0.075% (n = 410,000). AID 743266, 2014. Parathyroid hormone/parathyroid hormone-related peptide receptor (Homo sapiens), Q03431. HEK293 GP2 PTHR1 cells, GloSensor cAMP luminescence, 1 h; note: potency is the fitted concentration of half-maximal effect; nearly all actives have a fitted effect of over 55% in size
#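 HEK-293-derived GP2 cells expressing PTHR1 and a GloSensor cAMP reporter, 3,000/well, plated overnight, given luciferin plus IBMX (each 0.5 mM as added) for 1 h at 37 °C, then compound for 1 h at 37 °C. Luminescence was read after 15 min at room temperature.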
# DRD3 agonist – qHTS of D3 Dopamine Receptor Agonist: qHTS. D(3) dopamine receptor (Homo sapiens), P35462. D3R DiscoveRx beta-arrestin cells, luminescence, 90 min. max activation, %. actives 0.58% (n = 410,000); in the data active = max activation above about 30%; note: 0% is about no effect
#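 Agonist-mode cell screen: cells plated at 1500/well and incubated overnight at 37 °C, then exposed to library compounds for 90 min at 37 °C. Detection reagent was added for 30–60 min at room temperature, and luminescence was read.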
# RGS4 inh – Inhibitors of Regulator of G Protein Signaling (RGS) 4: qHTS. Potency, µM (doses to about 114 µM), for inactives: at the top dose activity change, negative = inhibition, hits mostly inhibitors. Regulator of G-protein signaling 4 (Homo sapiens), P49798. Transcreener GDP fluorescence polarization, RGS4-accelerated GTP hydrolysis. actives 0.039% (n = 390,000); note: potency is the fitted concentration of half-maximal effect; % is set by controls: 0 for no effect and ±100 for the full control effect; nearly all actives have a fitted effect of over 75% in size
# Target sequence (P49798 whole entry, looked up): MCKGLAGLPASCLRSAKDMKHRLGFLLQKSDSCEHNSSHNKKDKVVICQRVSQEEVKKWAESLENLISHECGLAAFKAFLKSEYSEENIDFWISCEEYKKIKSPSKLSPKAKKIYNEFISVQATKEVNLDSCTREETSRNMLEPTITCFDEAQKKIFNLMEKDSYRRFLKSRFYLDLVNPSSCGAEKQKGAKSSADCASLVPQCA
#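 MLSMR compounds (23 nl, pin-transferred) preincubated 10 min at room temperature with a 500nM (2x) first reagent, then RGS4 at 900nM (2x) plus Transcreener GDP mix added; fluorescence polarization (620/688 nm) read before and after 90 min at 30 °C.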
# BRCA1 expr act – qHTS Assay to Identify Small Molecule Activators of BRCA1 Expression; MCF7-BRCA1-FFLuc reporter, luminescence, 48 h; response scale: scaled: vehicle 0%, 10 µM genistein 100%; Potency, µM (highest dose often 46.1 µM), for inactives: top-dose activation, usual class: activators; actives 1.1% (n = 380,000); AID 624202, 2012; note: potency is the fitted concentration of half-maximal effect; nearly all actives have a fitted effect of over 80% in size
#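 MCF7-BRCA1-FFLuc, 2000 cells/well; 2 h attach, 37 °C/5% CO2; compound 48 h; luciferase substrate 15 min; luminescence end-point. Norm. to genistein 10 microM max activation and DMSO; concentration-response curves fitted.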
# DRD3 antagonist – qHTS of D3 Dopamine Receptor Antagonist: qHTS | AID 652054, 2013 | actives 2.5% (n = 360,000) | D(3) dopamine receptor (Homo sapiens), P35462 | D3R cells, DiscoveRx beta-arrestin luminescence, antagonist mode; hits give low values | max response, negative = inhibition, %; in the data active = max response below about -50%; inconclusive = no clear call, values can overlap the other calls; note: % is set by controls: 0 for no effect and ±100 for the full control effect
#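 Cells plated overnight at 1500 cells/well, then exposed to library compounds with dopamine controls for 90 minutes at 37 degrees C. DiscoveRx reagent added for 30–60 minutes at room temperature; luminescence read, quantitative HTS format.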
# Active calls of the source: *; i = inactive; u = inconclusive; x = no result shown; ! = not confirmed by another sample; [ ] = another dose, or the depositor's remark. Unless noted, calls come from the whole dose curve; as a rule, active = well fitted curve in the direction sought with a large enough effect; inconclusive = small, poorly fitted or top-dose-only effect, or another doubt; inactive = no such curve, though single readings can be large; an effect the other way counts as inactive or inconclusive.
SMILES,B2AR arrestin,PTHR1 agonist,DRD3 agonist,RGS4 inh,BRCA1 expr act,DRD3 antagonist
CCN(CC)c1ccc(/C=N/N2CCN(Cc3ccccc3)CC2)c(O)c1,-1%,-25%,-13,2%,-30%,u
COc1ccccc1CN1C(=O)C(Cc2ccccc2)ON=C1c1ncccc1C (stereo unspecified),x,i,6,x,-4%,6
CC(=O)C1=CCC(c2ccc(F)cc2)N(S(=O)(=O)c2ccc(C)cc2)C1 (stereo unspecified),x,-25%,5,x,0%,64
CC(C)(C)C(=O)N(Cc1ccc(Cl)cc1)Cc1cccnc1,0%,-37%,3,0%,-13%,8
CCOCCN1CCN(C2c3ccccc3CSc3ccccc32)CC1 (stereo unspecified),x,-9%,-34,-19%,-24%,-76*
CN(C)c1ccc(/C=C2\C(=O)/C(=C/c3ccc(N(C)C)cc3)c3ccccc32)cc1,x,x,x,x,-48%,x
Cc1ccc(CN2CCN(/N=C/c3cccs3)CC2)cc1,0%,i,-8,12%,6%,-59*
O=C(c1ccc(F)cc1)C1CCN(C(=S)Nc2ccccc2)CC1,-1%,11%[57.5 µM],-9,-6%,1%,10
Cc1ccccc1NS(=O)(=O)c1ccc(C(=O)NCC2CCCO2)cc1 (stereo unspecified),-2%,-3%,2,-1%,18%,2
COCCNC(=O)CSc1ccc(C)cc1,0%,i,2,1%,2%,5
C[C@@H]1COC(=O)[C@H](NC(=O)OCC2c3ccccc3-c3ccccc32)C/C=C\C[C@@H](CC(=O)N[C@@H](CO)Cc2ccccc2)C(=O)N1,0%,-29%,-3,-5%,-28%,0
Cc1ccc2c(c1)N(CCC(=O)NCc1ccccn1)C(=O)CO2,0%,u,-5,20%,6%,-64*
CCN(CC)c1ccc2c(c1)oc(=O)c1c(Cl)cc(=O)oc12,4%,i,-12,u,-96%,-91*
Cc1ccc2nc(N(CCN3CCOCC3)C(=O)CCS(=O)(=O)c3ccccc3)sc2c1,0%,-6%,2,-18%,-10%,23
COc1ccc(CN2CCN(C(=O)c3cccs3)CC2)c(OC)c1OC,0%,-9%[57.5 µM],-13,-14%,-33%,-86*
CCC/C=C/c1ccc(CN2C(C(C)C)C(=O)N(Cc3cn(CC4CCCCC4)nn3)CCS2(=O)=O)cc1 (stereo unspecified),x,-33%,2,x,-79%,22
O=c1n(-c2ccccc2)c(=O)n2n1CCC2,-1%,1%[57.5 µM],1,-6%,-6%,16
CC1CCN(S(=O)(=O)c2cccc(C(=O)NC3CCS(=O)(=O)C3)c2)CC1 (stereo unspecified),x,-43%,-8,-1%,-16%,8
COc1ccc(-c2nnc(COc3ccc(Br)cc3C)o2)cc1,x,i,5,8%,18%,28
CC(Oc1ccc(F)cc1)C(=O)Nc1nc(-c2ccccn2)cs1 (stereo unspecified),5%,i,-12,-19%,-78%,-69*
Cc1ccc(-n2ncc3c(Nc4ccc5c(c4)OCCO5)ncnc32)cc1C,x,-93%,48*,-22%,x,x
CC(C)N1CN=C(Nc2nc3ccccc3o2)NC1,0%,-1%,2,-12%,u,16
COc1cc(/C=N/NC(=O)c2ccccn2)ccc1OC(=O)c1ccc(Br)cc1,0%,-93%,37*,-41%,56%,4
O=C1CC(c2nc(-c3ccc(Cl)cc3)no2)CN1c1ccc2c(c1)OCCO2 (stereo unspecified),x,i,-8,0%,x,x
c1ccc(Cc2nnc(-c3ccccc3)o2)cc1,-1%,-33%,2,14%,-71%,70
SMILES,B2AR arrestin,PTHR1 agonist,DRD3 agonist,RGS4 inh,BRCA1 expr act,DRD3 antagonist
Cc1ccc(C(=O)CN2/C(=C(\O)c3ccccc3)C(=O)c3ccccc3S2(=O)=O)c(C)c1,0%,-10%,-4,11%,-70%,-50*
CN(C)/C=N/c1ncc(C(=O)c2ccccc2)s1,0%,-15%[57.5 µM],-2,-31%,5.6µM*,-19
CCNC(=O)C1(C)CCCN(Cc2ccc(-c3ccccc3)o2)C1 (stereo unspecified),x,i,-18,x,5%,u
OC(COc1ccc(F)cc1)CN1CCN(c2ccccc2F)CC1 (stereo unspecified),0%,i,-9,18%,4%,-18
CCc1csc(CNC(=O)C2CCC(=O)N(Cc3cccc(F)c3)C2)n1 (stereo unspecified),0%,i,2,-3%,-2%,-3
COc1ccc(/C(C)=N/NC(=O)Cn2nc([N+](=O)[O-])cc2C)cc1,-1%,i,51*,3%,-13%,1
CC(C)(C)C(=O)N1CCN(C(c2ccccc2)c2ccccc2)CC1,0%,-4%,4,9%,1%,-9
CN(C)C(=O)CCSC(SCCC(=O)O)c1cccc(/C=C/c2ccc3ccc(Cl)cc3n2)c1 (stereo unspecified),x,x,-1,x,x,x
COc1ccc2ccccc2c1CN1CCN(C)CC1,3%,-11%,-9,-7%,-2%,-82*
CN1CCc2c(sc3c2C(=O)NC(c2ccc4c(c2)OCO4)N3)C1 (stereo unspecified),0%,-7%[57.5 µM],-17,-4%,-22%,-126*
CCCS(=O)(=O)N1CCCC(C(=O)c2cccc(Cl)c2)C1 (stereo unspecified),0%,i,-10,28%,1%,-68*
CN(C)c1ccc(N=Nc2ccc(C(=O)O)cc2)cc1,-1%,-23%,-4,u,u,u
Cc1ccc(C)c(N2CCN(Cc3csc(C)c3)CC2)c1,x,-8%,-38,10%,x,x
Nc1ccc(C#Cc2ccc3sc4ccccc4c(=O)c3c2)cc1,x,-10%,44*,3%,89%,51
Cc1ccccc1C1C(C#N)=C2N=C(N)c3c(sc4c3CCCCC4)N2C2=C1C(=O)CCC2 (stereo unspecified),1%,i,-7,-38%[56.9 µM],-48%,-76*
Cc1ccc(C)c(NC(=O)C2CCCN2C(=O)NC2CCCCC2)c1 (stereo unspecified),0%,i,-4,-7%,-8%,-8

# Compound activity deposited in PubChem by National Center for Advancing Translational Sciences (NCATS).
